We go through 24 molecules from PubChem BioAssay (EPA / NIEHS).

“And” between values parts separate entries of the source, which are not always exact repeats. Equal values may be shown once. Results filed as inconclusive are left out. The source holds several records for some structures; these can differ, active in one and inactive in another. The source made the active and inactive calls. The calls were made as follows: active = hit-call score of the fitted dose curve at least 0.9, where 1 is the maximum; inconclusive = response in the unintended direction; inactive = score below 0.9.

Test [1] can be described thus: ATG_XTT_Cytotoxicity: Cytotoxicity Assessment in the Attagene TRANS-FACTORIAL HepG2 Assay (AID 2283584).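 As to AC50: XTT signal for cell number as viability in transfected HepG2 cells; cells exposed to compound for 24 h before reading; active means loss of viability signal versus DMSO baseline.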 In outline: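 Transfect HepG2 with GAL4-UAS reporter units, dose compound, incubate 24 h, then measure viable cell number by XTT. Fit concentration response against DMSO baseline.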
The nature of test [2]: TOX21_p53_BLA_p2_viability: Viability Assessment in the Tox21 HCT-116 p53 Agonism Beta-lactamase Assay, Phase 2 (AID 2283591).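 Also: compound exposure lasted 16 h at 37 °C; actives lower the ATP signal meaning cytotoxicity.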 An outline of the steps: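 Cytotoxicity readout: CellTiter-Glo ATP luminescence, 30 min at room temperature, after the beta-lactamase read. Cells were HCT116 exposed 16 h at 37C to compounds pin-transferred at 217-fold dilution from DMSO stocks.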

Test [3] addresses Cellular tumor antigen p53 (Homo sapiens) (UniProt P04637). The test is described as follows: TOX21_p53_BLA_p2_ratio: Tox21 HCT-116 p53 Agonism Beta-lactamase Assay, Ratio, Phase 2 (AID 2283592). An outline of the steps:
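Cleaved-to-uncleaved substrate ratio (460 vs 530 nm) measured in HCT116 cells with an inducible beta-lactamase reporter linked to p53 activity. Compounds incubated 16 h at 37C before 2 h room-temperature CCF4-AM loading.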

A short description of test [4]: TOX21_p53_BLA_p3_viability: Viability Assessment in the Tox21 HCT-116 p53 Agonism Beta-lactamase Assay, Phase 3 (AID 2283593).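 Also: cells exposed to compound for 16 h before reading.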 An outline of the steps: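 Cellular ATP was quantified by CellTiter-Glo luminescence, read after 30 min at room temperature. Beforehand, HCT116 cells (4000/well) received compound 5 h post-seeding, 217-fold diluted from DMSO, then incubated 16 h at 37C.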

Test [5] deals with Cellular tumor antigen p53 (Homo sapiens) (UniProt P04637). As to the kind of experiment: TOX21_p53_BLA_p3_ratio: Tox21 HCT-116 p53 Agonism Beta-lactamase Assay, Ratio, Phase 3 (AID 2283596). An outline of the steps: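 Cells were seeded at 4000/well, rested 5 h at 37C, then dosed with DMSO compound solutions (217-fold dilution) for 16 h. CCF4-AM substrate was loaded for 2 h at room temperature, and the 460/530 nm emission ratio was fitted for gain of signal versus DMSO.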
Sequence of Cellular tumor antigen p53 (Homo sapiens) (P04637 whole entry, looked up): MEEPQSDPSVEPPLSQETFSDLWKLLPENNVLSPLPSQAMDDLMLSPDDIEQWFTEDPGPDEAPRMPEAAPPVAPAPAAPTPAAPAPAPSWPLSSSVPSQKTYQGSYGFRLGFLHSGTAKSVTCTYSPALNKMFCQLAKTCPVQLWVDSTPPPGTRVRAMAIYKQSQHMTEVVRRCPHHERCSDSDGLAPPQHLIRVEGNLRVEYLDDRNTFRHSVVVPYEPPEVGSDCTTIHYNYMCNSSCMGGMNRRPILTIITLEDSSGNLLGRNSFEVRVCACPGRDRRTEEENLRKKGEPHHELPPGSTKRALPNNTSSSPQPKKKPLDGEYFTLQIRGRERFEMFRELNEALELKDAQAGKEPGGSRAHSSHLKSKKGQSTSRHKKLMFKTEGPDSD

Test [6] in a line: TOX21_p53_BLA_p4_viability: Viability Assessment in the Tox21 HCT-116 p53 Agonism Beta-lactamase Assay, Phase 4 (AID 2283597).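 Also: hits lower the luminescence signal meaning cytotoxicity.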 In outline:
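Viability is taken as cellular ATP: after 16 h compound exposure of HCT116 cells and a 2 h room-temperature CCF4-AM substrate step, CellTiter-Glo reagent is added and luminescence is measured 30 min later.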

Test [7] has as its target Cellular tumor antigen p53 (Homo sapiens) (UniProt P04637). As to the kind of experiment: TOX21_p53_BLA_p5_ratio: Tox21 HCT-116 p53 Agonism Beta-lactamase Assay, Ratio, Phase 5 (AID 2283599). An outline of the steps: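 Beta-lactamase reporter ratio (blue 460 nm over green 530 nm, 405 nm excitation) after 2 h CCF4-AM loading, in HCT-116 cells exposed 16 h at 37 C to compounds pinned at 217-fold dilution. Increases relative to DMSO baseline scored.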

The nature of test [8]: TOX21_p53_BLA_p5_viability: Viability Assessment in the Tox21 HCT-116 p53 Agonism Beta-lactamase Assay, Phase 5 (AID 2283600). An outline of the steps: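 Viability is taken from cellular ATP content, measured by luciferase luminescence in the same wells after the beta-lactamase ratio read. Cells are seeded at 4000 per well and exposed to DMSO-dissolved compounds, diluted 217-fold, for 16 h.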

In test [9] the target is Cellular tumor antigen p53 (Homo sapiens) (UniProt P04637). As to the kind of experiment: TOX21_p53_BLA_p4_ratio: Tox21 HCT-116 p53 Agonism Beta-lactamase Assay, Ratio, Phase 4 (AID 2283601). An outline of the steps:
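Signal is the blue/green (460nm/530nm) ratio of cleaved versus uncleaved CCF4-AM substrate, read after 2 h substrate loading. Cells were HCT116 carrying the p53-responsive beta-lactamase reporter, dosed 16 h at 37C, 5% CO2; CellTiter-Glo measured in parallel.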

As for `O=S(=O)(c1ccc(Cl)cc1)c1ccc(Cl)cc1`, the outcome in test [1], in test [2], in test [3], in [4], in [5] and in test [6] was inactive. Besides, the outcome in test [7], in [8] and in test [9] was inactive.

Take `Nc1cccc(Cl)c1`: the outcome in [1], in test [2], in [3], in [4], in [5] and in test [6] was inactive. Besides, the result in test [7], in test [8] and in test [9] was inactive.

Consider `C1CCC(NC2CCCCC2)CC1`, for which the molecule was classed as inactive in test [1], in [2], in test [3], in [4], in [5] and in test [6]. In addition, the outcome in test [7], in test [8] and in [9] was inactive.

On to `CCCCCCCCCl`, for which the call in test [1], in [2], in test [3], in [4], in test [5] and in test [6] was inactive. Further, the outcome in [7] and in test [9] was inactive.

For the molecule `CC1(C)CCC(Cc2ccc(Cl)cc2)C1(O)Cn1cncn1` (centres undefined), the molecule was called inactive in test [1].

`Cc1cc(Cl)ccc1O[C@H](C)C(=O)O`: in test [1], the call was inactive.

Turning to `ClC(Cl)=C(Cl)C(Cl)=C(Cl)Cl`, the molecule was called inactive in test [1].

Regarding `O=C(O)Cc1ccccc1`, the call in test [1] was inactive.

Turning to `Clc1ccc(COC(Cn2ccnc2)c2ccc(Cl)cc2Cl)cc1` (centres undefined), the result in test [1] was inactive. For the same molecule, the AC50 in test [2] is 64.8 µM (active) and 73 µM (active) and 33.7 µM (active); in [3] it was 60.3 µM (active) and 33.3 µM (active) and 23.5 µM (active); in test [4] it was 72.9 µM (active) and 73.5 µM (active) and 23 µM (active); in test [5], 66.3 µM (active) and 45.5 µM (active) and 34.6 µM (active); in test [6], 70.5 µM (active) and 61.1 µM (active) and 37.6 µM (active); in test [7] it was 79.1 µM (active) and 60.7 µM (active) and 38.7 µM (active). In addition, the AC50 in test [8] was 85.2 µM (active) and 75.6 µM (active) and 36.2 µM (active); in test [9] it was 77.8 µM (active) and 62 µM (active) and 33.9 µM (active).

On to `CCc1ccccc1C`, for which the outcome in test [1] was inactive.

With `CC(C)C1CCC(Cc2ccc(Cl)cc2)C1(O)Cn1cncn1` (centres undefined), the AC50 is 33.2 µM (active) in [1]; 53.1 µM (active) in test [2]; 67.8 µM (active) in test [3]; 85.6 µM (active) in test [5]; 45.7 µM (active) in test [6]; 82.8 µM (active) in [7]. For the same molecule, the concentration at half-maximal activity (AC50) in test [9] was 88.7 µM (active). Further, in [1], the call was inactive.

In the case of `CCCCCCCCC(=O)NCc1ccc(O)c(OC)c1`, in test [1], the outcome was inactive.

With `CC1(C)Cc2cccc(O)c2O1`, in [1], the result was inactive.

`CCC[CH2][Sn]([CH2]CCC)([CH2]CCC)[O]C(=O)c1ccccc1`: the AC50 in [1] was 0.906 µM (active); in [2], 0.93 µM (active); in test [3], 23.9 µM (active); in test [4], 2.09 µM (active); in test [5], 24.4 µM (active); in [6], 0.953 µM (active). Besides, the AC50 in test [7] was 24.7 µM (active); in [9], 27.2 µM (active).

For the molecule `Oc1c(I)cc(I)cc1I`, the call in test [1] was inactive.

Consider `CCOP(=S)(OCC)Oc1ccc(S(C)=O)cc1` (centres undefined), for which, in test [1], the result was inactive.

With `CCN(CC)C(=O)Cl`, in test [1], the result was inactive.

Consider `CC(C)(c1ccc(OCC2CO2)cc1)c1ccc(OCC2CO2)cc1` (centres undefined), for which the molecule was classed as inactive in [1], in test [2], in test [3], in [7], in test [8] and in test [9]. For the same molecule, the AC50 was 68.3 µM (active) in test [2]; 84.2 µM (active) and 80.6 µM (active) in [5]; 70.9 µM (active) and 72.2 µM (active) in test [6]; 87.1 µM (active) in test [7]; 79.4 µM (active) in test [9].

Consider `Fc1ccc(C2(Cn3cncn3)OC2c2ccccc2Cl)cc1` (centres undefined), for which the result in test [1] was inactive.

Take `CC(=[OH+])/C=C(/C)[O-].CC(=[OH+])/C=C(/C)[O-].CC(=[OH+])/C=C(/C)[O-].[Fe]`: in test [1], the molecule was called inactive.

For `CC1CN1P(=O)(N1CC1C)N1CC1C` (centres undefined), the molecule was called inactive in test [1].

Turning to `O=C(c1ccccc1)C(Cl)Cl`, in test [1], the outcome was inactive.

With `CC(=[OH+])/C=C(/C)[O-].CC(=[OH+])/C=C(/C)[O-].CC(=[OH+])/C=C(/C)[O-].[Al]`, the call in [1] was inactive.

As to `CCNc1nc(NC(C)(C)C)nc(SC)n1`, the result in test [1], in [2], in test [3], in test [4], in [5] and in test [6] was inactive. Besides, the result in test [7] and in test [9] was inactive.
